Measurements taken from PubChem BioAssay.
Active and inactive are the calls of the source.

Assay: basal S. cerevisiae growth modulation, no modifier, primary screen, OD600, strain BY4716, 24 h, basal condition (AID 1173)
Settings: OD600, 24 h, higher = more signal, called active from +8 up or from −8 down

Row | SMILES | z-score
1 | COC(=O)[C@]1(Cc2ccccc2CN=[N+]=[N-])N=C(c2ccc(OCCCO)cc2)O[C@@H]1c1ccccc1N=[N+]=[N-] | 1.09 (inactive)
2 | O=C1O[C@H](c2ccccc2)[C@H](c2ccccc2)N2[C@H]1[C@@H](C(=O)O)[C@]1(C(=O)Nc3ccc(C#CC4(O)CCCCCC4)cc31)[C@H]2c1ccccc1OCCO | -1.72 (inactive)
3 | COCCOC(=O)N1C(=O)[C@@]2(c3ccccc31)[C@H](C(=O)Nc1nc3ccccc3s1)[C@H]1C(=O)O[C@H](c3ccccc3)[C@H](c3ccccc3)N1[C@@H]2c1ccccc1OCCO | 2.38 (inactive)
4 | [N-]=[N+]=Nc1ccccc1C[C@]1(C(N)=O)COC(c2ccc(OCCCO)cc2)=N1 | -0.0745 (inactive)
5 | CCOC(=O)C1=CCC(c2cccn2C(=O)OC(C)(C)C)N(S(=O)(=O)c2ccc(C)cc2)C1 (stereo not drawn) | -0.902 (inactive)
6 | O=C1C2C=CC(C(O)C(c3ccccc3)c3ccccc3)N(Nc3ccccc3F)C2C(=O)N1c1ccccc1 (stereo not drawn) | -0.704 (inactive)
7 | COc1cc(Cc2cc3c(c(-c4ccccc4)n2)[Si](C(C)C)(C(C)C)OC3)cc(OC)c1OC | 0.299 (inactive)
8 | CC1(C)OB(/C=C\CC(OC(=O)c2ccncc2)c2ccccc2)OC1(C)C (stereo not drawn) | -1.17 (inactive)
9 | COC(=O)[C@@]1(Cc2ccc(F)cc2)[C@H]2c3cc(C(=O)N(C)C)n(Cc4ccc(C(F)(F)F)nc4)c3C[C@H]2CN1C(=O)c1ccccc1 | 0.512 (inactive)
10 | Cc1ccc(S[C@]2(C(=O)NC(C)C)CC(=O)N(Cc3ccccc3)[C@@H]2c2ccc(CO)cc2)cc1 | -0.0962 (inactive)
11 | CN1C(=O)C2C=CC(C(O)c3ccc([N+](=O)[O-])cc3)N(Nc3ccccc3)C2C1=O (stereo not drawn) | -1.21 (inactive)
12 | C=CCNC(=O)[C@@H]1[C@H]2C(=O)O[C@H](c3ccccc3)[C@H](c3ccccc3)N2[C@H](c2ccc(OCCO)cc2)[C@@]12C(=O)Nc1ccc(C#CC3=CCCCC3)cc12 | 0.899 (inactive)
13 | O=C/C=C/c1ccc(-c2ccccc2)cc1 | -18.6 (active)
14 | CCCCCCc1nc(Cc2cc(OC)c(OC)c(OC)c2)c(C)c2c1[Si](C(C)C)(C(C)C)OC2 | -0.944 (inactive)
15 | [N-]=[N+]=Nc1ccccc1C[C@]1(C(=O)N2CCCCC2)N=C(c2ccc(OCCCO)cc2)O[C@H]1c1ccccc1 | -1.04 (inactive)
16 | COc1ccc(C(O)C2C=CC3C(=O)N(C)C(=O)C3N2Nc2ccccc2)cc1 (stereo not drawn) | -3.09 (inactive)
17 | COc1ccc(C(=O)Nc2ccc(CN3C(=O)[C@]4(O[C@H](CC(=O)N(CCO)Cc5ccccc5)[C@@H]([Si](C)(C)c5ccc(OC)cc5)[C@@H]4C)c4ccccc43)cc2)cc1 | 0.352 (inactive)
18 | C=C(COC)C(=O)CC[C@@H](OC(=O)c1ccccc1-c1ccccc1C(=O)O)c1ccccc1OCCO | -1.22 (inactive)
19 | C=C1C(=O)C=C2CN(C(=O)c3ccccc3)[C@@](Cc3ccc(F)cc3)(C(=O)OC)[C@@H]12 | -11.8 (active)
20 | C=CCOC(=O)[C@@H]1[C@H]2C(=O)O[C@H](c3ccccc3)[C@H](c3ccccc3)N2[C@H](c2ccc(OCCOC(=O)[C@H]3C[C@H]4C(=O)N[C@@H](CCCCN(C)C)C(=O)N4[C@H]3c3cccc(OCCO)c3)cc2)[C@@]12C(=O)Nc1ccccc12 | 0.756 (inactive)
21 | COCCCNC(=O)[C@@]1(Cc2ccccc2I)c2ccccc2C(=O)N(Cc2ccccc2OC)[C@H]1c1ccc(CO)cc1 | -0.366 (inactive)
22 | COCCCNC(=O)[C@@]1(Cc2ccccc2I)c2ccccc2C(=O)N(C2CCCCC2)[C@H]1c1ccc(CO)cc1 | -0.6 (inactive)
23 | O=C1C2C=CC(C(O)C3CCCCC3)N(Nc3ccccc3F)C2C(=O)N1c1ccccc1 (stereo not drawn) | -0.701 (inactive)
24 | COC(=O)C1(CC(C)C)C=C2C(=C(C)C(=O)C2C)CN1 (stereo not drawn) | 1.84 (inactive)
25 | CCOC(=O)C=C1C[C@@H](c2cccc([N+](=O)[O-])c2)O[C@@H](c2cccc([N+](=O)[O-])c2)O1 | 2.03 (inactive)
26 | CC(C)Cc1ccc(CN2CC[C@@H](NC(=O)c3ccccc3)C2)cc1 | -7.1 (inactive)
27 | COc1ccc(CCNC(=O)[C@@]2(c3ccc([N+](=O)[O-])cc3)CC(=O)N(C3CCCCC3)[C@@H]2c2ccc(CO)cc2I)cc1 | 0.633 (inactive)
28 | COC(=O)[C@]1(Cc2ccccc2N=[N+]=[N-])N=C(c2ccc(OCCCO)cc2)O[C@@H]1c1ccccc1CN=[N+]=[N-] | 1.24 (inactive)
